Results taken from the supplement of paper PMC6555819.

Key:
Test in all cases: PBM binding z-score (relative to random genomic background probes); higher = stronger binding; sequences stand for … in GC…GCGATTGACAGCGTAGAATGAAGG
[1] = tested on: FXR:RXRa (NR concentration 270 nM, RXRa partner concentration 90 nM)
Procedure, shortened: (§1)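 Binding z-scores take random background probes as their reference. They come from custom Agilent 4×180K protein-binding microarrays incubated 1 h with ligand-free nuclear receptor dimers, with antibodies against each partner (one per run) detecting binding. Scanned fluorescence was regression-normalized.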

[2] = tested on: LXRa:RXRa (NR concentration 270 nM, RXRa partner concentration 90 nM)
Procedure, shortened: as §1

[3] = tested on: LXRa homodimer (NR concentration 270 nM)
Procedure, shortened: as §1

[4] = tested on: LXRb:RXRa (NR concentration 270 nM, RXRa partner concentration 90 nM)
Procedure, shortened: as §1

[5] = tested on: LXRb homodimer (NR concentration 270 nM)
Procedure, shortened: as §1

[6] = tested on: PPARa:RXRa (NR concentration 270 nM, RXRa partner concentration 90 nM)
Procedure, shortened: as §1

[7] = tested on: PPARg:RXRa (NR concentration 180 nM, RXRa partner concentration 90 nM)
Procedure, shortened: as §1

[8] = tested on: PPARg:RXRa 270nM:90nM, anti-RXR (NR concentration 270 nM, RXRa partner concentration 90 nM)
Procedure, shortened: as §1

[9] = tested on: PPARg:RXRa 30nM:10nM, anti-RXR (NR concentration 30 nM, RXRa partner concentration 10 nM)
Procedure, shortened: as §1

[10] = tested on: PPARg:RXRa 90nM:30nM, anti-RXR (NR concentration 90 nM, RXRa partner concentration 30 nM)
Procedure, shortened: as §1

[11] = tested on: PPARg:RXRa DBDmut IVT, anti-RXR (DBD mutation: RXRa K156A/R161A, NR concentration 270 nM, RXRa partner concentration 90 nM)
Procedure, shortened: as §1

[12] = tested on: PPARg:RXRa IVT, anti-PPARg (NR concentration 270 nM, RXRa partner concentration 90 nM)
Procedure, shortened: as §1

[13] = tested on: PPARg DBDmut:RXRa IVT, anti-PPARg (DBD mutation: PPARg1 K132A/R137A, NR concentration 270 nM, RXRa partner concentration 90 nM)
Procedure, shortened: as §1

[14] = tested on: PPARg DBDmut IVT, anti-PPARg (DBD mutation: PPARg1 K132A/R137A, NR concentration 270 nM)
Procedure, shortened: as §1

[15] = tested on: PPARg homodimer (NR concentration 180 nM)
Procedure, shortened: as §1

[16] = tested on: PXR:RXRa (NR concentration 270 nM, RXRa partner concentration 90 nM)
Procedure, shortened: as §1

[17] = tested on: PXR homodimer (NR concentration 270 nM)
Procedure, shortened: as §1

[18] = tested on: RARa:RXR (NR concentration 270 nM, RXRa partner concentration 90 nM)
Procedure, shortened: as §1

[19] = tested on: RARa homodimer (NR concentration 270 nM)
Procedure, shortened: as §1

[20] = tested on: RARb:RXRa (NR concentration 270 nM, RXRa partner concentration 90 nM)
Procedure, shortened: as §1

Sequence: CCTATTAGTTGACCATGAGGGCAACCGAAGCTCG
- PBM binding z-score [1]: 1.01
- PBM binding z-score [2]: 0.684
- PBM binding z-score [3]: 0.747
- PBM binding z-score [4]: 0.619
- PBM binding z-score [5]: 0.6
- PBM binding z-score [6]: 0.652
- PBM binding z-score [7]: 0.438
- PBM binding z-score [8]: 0.373
- PBM binding z-score [9]: -0.175
- PBM binding z-score [10]: 0.282
- PBM binding z-score [11]: 0.64
- PBM binding z-score [12]: 0.77
- PBM binding z-score [13]: 0.542
- PBM binding z-score [14]: 0.384
- PBM binding z-score [15]: 1.98
- PBM binding z-score [16]: 1.48
- PBM binding z-score [17]: 1.48
- PBM binding z-score [18]: 1.37
- PBM binding z-score [19]: 1.39
- PBM binding z-score [20]: 1.52

Sequence: ATATGTAGGTTATCCGGTCATTCAGTTTGCGCAT
- PBM binding z-score [1]: 1.83
- PBM binding z-score [2]: 2.69
- PBM binding z-score [3]: 4.12
- PBM binding z-score [4]: 1.78
- PBM binding z-score [5]: 1.15
- PBM binding z-score [6]: 3.71
- PBM binding z-score [7]: 5.51
- PBM binding z-score [8]: 5.16
- PBM binding z-score [9]: 2.68
- PBM binding z-score [10]: 4.49
- PBM binding z-score [11]: 7.35
- PBM binding z-score [12]: 6.98
- PBM binding z-score [13]: 1.53
- PBM binding z-score [14]: 1.86
- PBM binding z-score [15]: 0.982
- PBM binding z-score [16]: 1.65
- PBM binding z-score [17]: 1.86
- PBM binding z-score [18]: 1.65
- PBM binding z-score [19]: 0.474
- PBM binding z-score [20]: 2.19

Sequence: TGTTGTAGATCAAAGGTTAAGAAAGCCGAAGCCT
- PBM binding z-score [1]: 1.59
- PBM binding z-score [2]: 2.17
- PBM binding z-score [3]: 0.185
- PBM binding z-score [4]: 1.96
- PBM binding z-score [5]: 0.623
- PBM binding z-score [6]: 4.47
- PBM binding z-score [7]: 7.96
- PBM binding z-score [8]: 7.88
- PBM binding z-score [9]: 7.16
- PBM binding z-score [10]: 9.01
- PBM binding z-score [11]: -0.0218
- PBM binding z-score [12]: 3.76
- PBM binding z-score [13]: 0.531
- PBM binding z-score [14]: 0.517
- PBM binding z-score [15]: 1.54
- PBM binding z-score [16]: 2.04
- PBM binding z-score [17]: 0.18
- PBM binding z-score [18]: 2.87
- PBM binding z-score [19]: 0.902
- PBM binding z-score [20]: 1.89

Sequence: CCAGCCAGGTGAGAAGGTAACTCAGCCTCGATTA
- PBM binding z-score [1]: -0.27
- PBM binding z-score [2]: -0.406
- PBM binding z-score [3]: -0.377
- PBM binding z-score [4]: -0.292
- PBM binding z-score [5]: -0.967
- PBM binding z-score [6]: 0.458
- PBM binding z-score [7]: 0.262
- PBM binding z-score [8]: 1.03
- PBM binding z-score [9]: -0.318
- PBM binding z-score [10]: 0.318
- PBM binding z-score [11]: 0.886
- PBM binding z-score [12]: 0.642
- PBM binding z-score [13]: -1.31
- PBM binding z-score [14]: -0.676
- PBM binding z-score [15]: -0.199
- PBM binding z-score [16]: -0.486
- PBM binding z-score [17]: -0.622
- PBM binding z-score [18]: -0.386
- PBM binding z-score [19]: -0.592
- PBM binding z-score [20]: 0.364

Sequence: CTCGAAAGGTCGGTTGAGGTGAGTATGCGGATAA
- PBM binding z-score [1]: 2.51
- PBM binding z-score [2]: 1.72
- PBM binding z-score [3]: -0.105
- PBM binding z-score [4]: 1.27
- PBM binding z-score [5]: -0.0928
- PBM binding z-score [6]: 2.67
- PBM binding z-score [7]: 0.178
- PBM binding z-score [8]: 1.24
- PBM binding z-score [9]: 0.131
- PBM binding z-score [10]: 0.771
- PBM binding z-score [11]: 0.239
- PBM binding z-score [12]: 1.05
- PBM binding z-score [13]: -0.43
- PBM binding z-score [14]: 0.0422
- PBM binding z-score [15]: 1.08
- PBM binding z-score [16]: 2.93
- PBM binding z-score [17]: 0.0767
- PBM binding z-score [18]: 2.11
- PBM binding z-score [19]: 0.202
- PBM binding z-score [20]: 3.01

Sequence: GCTGCTAGGTCAACTGACGGTCAGCTAAAGCTCG
- PBM binding z-score [1]: 4.79
- PBM binding z-score [2]: 3.96
- PBM binding z-score [3]: 1.36
- PBM binding z-score [4]: 2.5
- PBM binding z-score [5]: 0.152
- PBM binding z-score [6]: 3.92
- PBM binding z-score [7]: 2.88
- PBM binding z-score [8]: 3.37
- PBM binding z-score [9]: 0.824
- PBM binding z-score [10]: 2.14
- PBM binding z-score [11]: 5.14
- PBM binding z-score [12]: 4.49
- PBM binding z-score [13]: 0.437
- PBM binding z-score [14]: -0.0795
- PBM binding z-score [15]: 4.42
- PBM binding z-score [16]: 2.08
- PBM binding z-score [17]: -0.874
- PBM binding z-score [18]: 4.58
- PBM binding z-score [19]: 1.05
- PBM binding z-score [20]: 4.56

Sequence: CCTACTGGGCCATTCGGAGGTCATTGATCATATG
- PBM binding z-score [1]: 1.8
- PBM binding z-score [2]: 2.8
- PBM binding z-score [3]: 4.71
- PBM binding z-score [4]: 2.59
- PBM binding z-score [5]: -0.128
- PBM binding z-score [6]: 3.01
- PBM binding z-score [7]: 1.38
- PBM binding z-score [8]: 2.45
- PBM binding z-score [9]: 0.304
- PBM binding z-score [10]: 1.27
- PBM binding z-score [11]: 4.18
- PBM binding z-score [12]: 3.88
- PBM binding z-score [13]: -0.0532
- PBM binding z-score [14]: -0.182
- PBM binding z-score [15]: 1.81
- PBM binding z-score [16]: 3.79
- PBM binding z-score [17]: 2.38
- PBM binding z-score [18]: 3.45
- PBM binding z-score [19]: -0.323
- PBM binding z-score [20]: 2.54

Sequence: ATCTCTAGGTAACAAGTTCACTGAAAGAGAGGAC
- PBM binding z-score [1]: 1.15
- PBM binding z-score [2]: 1.44
- PBM binding z-score [3]: 1.22
- PBM binding z-score [4]: 1.56
- PBM binding z-score [5]: 0.913
- PBM binding z-score [6]: 2.74
- PBM binding z-score [7]: 2.49
- PBM binding z-score [8]: 2.9
- PBM binding z-score [9]: 1.37
- PBM binding z-score [10]: 2.56
- PBM binding z-score [11]: 3.4
- PBM binding z-score [12]: 3.15
- PBM binding z-score [13]: 1.22
- PBM binding z-score [14]: 1.68
- PBM binding z-score [15]: 1.6
- PBM binding z-score [16]: 2.83
- PBM binding z-score [17]: 2.82
- PBM binding z-score [18]: 2.02
- PBM binding z-score [19]: 0.943
- PBM binding z-score [20]: 2.18

Sequence: TCATATAGGTAATACAGGTGAAAGTCGGCATCTA
- PBM binding z-score [1]: 1.2
- PBM binding z-score [2]: 1.54
- PBM binding z-score [3]: 0.569
- PBM binding z-score [4]: 1.2
- PBM binding z-score [5]: 0.365
- PBM binding z-score [6]: 2.06
- PBM binding z-score [7]: 1.67
- PBM binding z-score [8]: 2.61
- PBM binding z-score [9]: 4.12
- PBM binding z-score [10]: 3.5
- PBM binding z-score [11]: 4.2
- PBM binding z-score [12]: 3.48
- PBM binding z-score [13]: 1.31
- PBM binding z-score [14]: 1.86
- PBM binding z-score [15]: 1.33
- PBM binding z-score [16]: 0.888
- PBM binding z-score [17]: 0.728
- PBM binding z-score [18]: 1.34
- PBM binding z-score [19]: 1.98
- PBM binding z-score [20]: 0.83
